Measured values from ChEMBL document CHEMBL1157539, “Thousands of chemical starting points for antimalarial lead identification” (Nature, 2010).

Experiments:
Assay type in all cases: functional
Plasmodium falciparum [1] = test: GSK_TCMDC: Inhibition of Plasmodium falciparum 3D7 in whole red blood cells, using parasite LDH activity as an index of growth. Test compounds present at 2uM
Plasmodium falciparum [2] = test: GSK_TCMDC: Inhibition of Plasmodium falciparum Dd2 in whole red blood cells, using parasite LDH activity as an index of growth. Test compounds present at 2uM
HepG2 = test: GSK_TCMDC: Percent inhibition of human HepG2 cell line. Test compounds present at 10uM.

SMILES | Inhibition (Plasmodium falciparum [1]) [%] | Inhibition (Plasmodium falciparum [2]) [%] | Inhibition (HepG2) [%]
COc1ccc(CCN(C)CCCOc2ccc(NC(=O)COc3cccc4sc5ccccc5c(=O)c34)cc2)cc1OC | 94 | 90 | 99
Cc1cc2c(cc1C(F)(F)F)N(C(=O)Nc1cccc(C(=O)NC3CCN(Cc4ccccc4)CC3)c1)CC2 | 91 | 0 | 19
CC(=O)Nc1ccc(CN(Cc2ccc(F)cc2)Cc2ccc3c(c2)OCO3)cc1 | 91 | 87 | 3
CC(=O)COc1c(C2CCN(CCCCNC(=O)c3ccc(-c4ccc(C(F)(F)F)cc4)cc3)CC2)ccc2c1CCCC2 | 99 | 53 | 100
Cc1cc(C2NC(=O)c3ccccc3N2)c(C)n1-c1ccc2c(c1)OCO2 (stereo not given) | 86 | 85 | 13
Cc1cc(N)c2cc(NC(=O)c3ccc4ccccc4c3)ccc2n1.Cl | 100 | 99 | 33
COc1cc2c(cc1OC)CN(CCc1ccc(NC(=O)c3cc4cc(Cl)ccc4[nH]3)cc1)CC2 | 90 | 6 | 3
COc1ccccc1CCNc1nc(C)cc(N[C@@H](Cc2ccccc2)C(=O)NCc2cccc(F)c2)n1.O=C(O)C(F)(F)F | 99 | 86 | 31
CC(C)c1ccc2[nH]c(C(=O)NC3CCC(N4CCCc5ccc(C#N)cc5C4)CC3)cc2c1 (stereo not given) | 91 | 27 | 48
Cc1ccc2c(OCCN3CCC(Cc4cc5c(cc4F)OCC(=O)N5)CC3)cc(F)cc2n1.Cl | 100 | 71 | 27
CC1CCC(C(C)C)C(OC(=O)CSc2nnc3c(n2)[nH]c2ccccc23)C1 (stereo not given) | 88 | 74 | 0
COc1ccc2nccc(NC(=O)CNCc3ccc(-c4ccccc4)cc3)c2c1 | 100 | 35 | 11
CC(Cc1ccc(C(=O)OCCOC(=O)c2ccc(CC(C)NCC(O)c3cccc(C(F)(F)F)c3)cc2)cc1)NCC(O)c1cccc(C(F)(F)F)c1 (stereo not given) | 98 | 86 | 10
N=C(Nc1ccccc1)Nc1cccc(Cc2ccc([N+](=O)[O-])cc2)n1 | 96 | 19 | 28
Cn1nc(C(F)(F)F)c(-c2ccc(F)cc2)c1NC(=O)Nc1ccc(F)cc1F | 100 | 98 | 11
NC(=O)c1ccc(-c2ccc3ccnc(N)c3c2)cc1.O=C(O)C(F)(F)F | 100 | 98 | 56
Cc1cc(CNCC2CCC(CNCCCc3ccccc3)CC2)ccc1O (stereo not given) | 100 | 0 | 25
Cc1ccc(Cn2ncc(N3CCNCC3)c(Cl)c2=O)cc1NC(=O)Nc1ccc(-c2ccccc2)cc1.O=C(O)C(F)(F)F | 90 | 30 | 56
COc1c(C2CCN(CCCCNC(=O)c3cc(-c4ccc(Cl)cc4)sc3C)CC2)ccc2c1CCCC2 | 100 | 65 | 61
COc1ccc(Br)cc1C1Nc2ccc3ccccc3c2C2=C1C(=O)CC(c1ccccc1)C2 (stereo not given) | 100 | 96 | 25
CC(C)c1cccc(C(NC(=O)[C@H]2Cc3ccccc3CN2C(=O)c2cccc(N3CCOCC3)c2)C2CCCC2)c1 (stereo not given in full) | 94 | 96 | 3
COc1ccc(C2CCN(CCN3CCC(NC(=O)c4cccc(-c5ccncc5)c4)CC3)CC2)c(OC)c1 | 94 | 24 | 7
CCc1cccc(-n2c(=O)c3cccnc3n2CC(=O)NCc2ccccc2Cl)c1 | 98 | 19 | 25
CN(CCO)Cc1ccc(-c2ccc(NS(=O)(=O)c3cccc4cccnc34)cc2)cc1.O=C(O)C(F)(F)F | 99 | 84 | 28
Cc1cccc(C=NN=c2cc(C)[nH]c3ccc(F)cc23)n1 | 95 | 45 | 1
N#Cc1ccc(-c2ccc(OCC(O)CN3CCCN(C(=O)C(c4ccc5c(c4)OCO5)N4CCN(C/C=C/c5ccccc5)CC4)CC3)cc2)cc1 (stereo not given) | 99 | 77 | 25
COc1cc(C)cc(CN2CCC(Cc3ccccc3)CC2)c1O | 97 | 94 | 35
COc1cc(C2=NN(S(=O)(=O)c3c(C)cc(C)cc3C)CCCC2)ccc1Cl | 85 | 76 | 9
O=C(Nc1cccc(F)c1)NC1CCN(CCCCCNC(=O)C2CC2c2ccc(Cl)c(Cl)c2)CC1 (stereo not given) | 100 | 12 | 41
CCCOc1ccccc1C(=O)Nc1nonc1-c1ccc(OCC)c(OCC)c1 | 99 | 89 | 46
